# Hit rate of the full screen: of about 69,000 compounds, about 8,600 (12%) showed an effect of 50% or more. The list comes from a sample in which strong results are over-represented; it also holds similar structures and randomly drawn compounds.
# System: Plasmodium berghei
# Assay: Screen against P. berghei liver stage (PbLuc), transformed with Luciferase, at 10uM
# Assay type: functional, HepG2
# Conditions: tested at 10 uM
row,Structure (SMILES),INHIBITION [%]
1,Cn1ccnc1CN1CCN2C[C@H](Oc3ccccc3)C[C@H]2C1,39.8
2,CC(CNc1nccc(C(C)C)n1)Oc1cccnc1 (configuration not stated),24.3
3,COCCN(C)C[C@@H]1CN(C(=O)c2ccc(OC)c(F)c2)C[C@@H]1CO,0.29
4,CNCC(=O)N1CCCC1c1nc(C(C)C)no1 (configuration not stated),6.33
5,CC(C)CCN1C2(CCN(c3ncccn3)C2)c2ccccc2S1(=O)=O (configuration not stated),13.5
6,CC(O)CN1CCC(CNCc2cccc(C(=O)N(C)C)c2)CC1 (configuration not stated),-38.7
7,O=C(NCc1ccccc1)N1CCC2(CC(=O)N(c3ccccc3)C2)C1 (configuration not stated),-14.7
8,CN(C)c1cc(C2CCCN(C(=O)Cn3cc(Cl)cn3)C2)ccn1 (configuration not stated),2.71
9,COCCC(=O)N1CC[C@@H](N2CCOCC2)[C@@H]1Cc1ccccc1,38.1
10,O=C(c1ccc2nncn2c1)N1CCCC(n2ccnc2)C1 (configuration not stated),16.9
11,CNc1cc(C2CN(C(=O)c3cnn(C)c3)CCO2)nc(C)n1 (configuration not stated),25.8
12,O=C(Cc1cccnc1)NC1CCCN(CCCc2ccccc2)C1 (configuration not stated),8.99
13,Cc1ccc2nc(CN3CCCCC3C(=O)N3CCOCC3)cn2c1 (configuration not stated),20
14,CCN(C)c1ncnc2c1CCN(Cc1ccc(OC)cc1)CC2,34.1
15,CC(C)[C@]1(O)CN(C(=O)COCC(N)=O)C[C@H]1C,10.6
16,O=C1NCCCCC1SCc1coc(-c2cccc(F)c2)n1 (configuration not stated),-16.1
17,CN(Cc1noc(C2CC2)n1)C1CCCN(c2cccnn2)C1 (configuration not stated),5.9
18,Cc1ccc(CN2CCC3(CC2)CCN(C(=O)c2cccnc2)C3)o1,34
19,COc1ccc(OC)c(C2CCN(C(=O)CCc3n[nH]c(N)n3)C2)c1 (configuration not stated),-24
20,COc1c(CNCc2nnc3n2CCCCC3)c(C)nn1C,31.6
21,O=C1C(NCc2ccc3c(c2)CCO3)CCN1Cc1ccccc1 (configuration not stated),6.88
22,COc1ccccc1C(C)(C)NC(=O)Nc1ccc(F)c(C(N)=O)c1,-16.9

row,Structure (SMILES),INHIBITION [%]
1,CC(C)C(=O)N1CCCC(Cc2cccnc2)C1 (configuration not stated),16.2
2,O=C(N1CCOCC1)N1CCN(c2ccc(Cl)nn2)C(=O)C1,24.2
3,Cn1cc(C(=O)N2CC[C@@H]3[C@@H]2CCN3Cc2cccc(F)c2)cn1,43.2
4,O=C(Cc1ccsc1)N1C[C@@H]2COC[C@]2(COc2cccnc2)C1,39.4
5,Cc1cnc2c(C(=O)N(C)Cc3cc(C4CC4)[nH]n3)cnn2c1,21.8
6,CN(C)C(=O)C1CCC2(CCN(C(=O)Nc3ccc(F)cc3)CC2)O1 (configuration not stated),31.2
7,CC(=O)NCc1ccc(-n2ccnc2C)nc1,57.6
8,Fc1cc(CN2CCOC3(CCOCC3)C2)ccc1OC(F)F,86.7
9,O=C(NC1CC1)[C@H]1COC[C@H]2CN(c3ncc(F)cn3)C[C@H]21,58.5
10,Cc1nc(CN2CCN(C)C(=O)C23CCN(CC2CCCC2)CC3)cs1,49.4
11,Cc1noc([C@H]2C[C@@H]3CCN(c4nnc(C)s4)C[C@H]3O2)n1,39.5
12,CC(C(N)=O)S(=O)(=O)Cc1cc(Cl)c2c(c1)OCO2 (configuration not stated),16.7
13,CNC(=O)[C@@H]1CN(C(=O)C2CCC2)C[C@H]1c1ccnc(N2CCCC2)n1,-33.3
14,CCOc1ccc(C(=O)Nc2c(C)nc3cccc(C)n3c2=O)cc1,-14.7
15,Cc1ccc(Nc2nccc(C3CCCN(CC(=O)N(C)C)C3)n2)nc1 (configuration not stated),79.6
16,CC1=C(c2ccc(F)cc2)S(=O)(=O)N=C1N1CCc2ccccc21,0.29
17,CN1CC2(CCN(C(=O)CCCOCc3ccccc3)C2)OC1=O (configuration not stated),12.4
18,Cc1ncc(-c2ccncc2)c(C2CCCN(C(=O)c3ccno3)C2)n1 (configuration not stated),18.505
19,CCn1cc(CN2CCCC2c2nc(C(C)C)no2)cc1C#N (configuration not stated),25.8
20,CCOC(=O)N1CCN(c2nc(NC3CC3)c3ccccc3n2)CC1,52.3
21,CC(C)(C)n1ncc2c(=O)n(CC(=O)NCCc3ccccc3)cnc21,-25.4
22,CCC(O)CN1CCN(C(=O)c2cnn(-c3ccccc3F)c2)CC1 (configuration not stated),-1.37

row,Structure (SMILES),INHIBITION [%]
1,CC(C)Oc1ccc(C(=O)N2CCC(Nc3cccnn3)CC2)cn1,-73.2
2,CC(C)CN1C(=O)C2(CCN(Cc3ccsc3)C2)c2ccccc21 (configuration not stated),32.2
3,COc1ccc(C)cc1NC(=O)c1c(C)cn(C)c1CC(=O)O,-0.473
4,CC1CCCCN1Cc1ccc(-c2ccccc2C(=O)O)cc1 (configuration not stated),25.3
5,Cc1ccc(NC(=O)Nc2c(O)c3ccccc3oc2=O)cc1,41.6
6,O=C(c1ccoc1)N1CCC2(C1)CN(c1ncc(F)cn1)C2,-0.813
7,CCN1Cc2cc(F)ccc2N(C(C)=O)CCC1=O,23
8,COc1ccc(CN2C[C@H]3C[C@H](CN(C)C)O[C@H]3C2)cc1,28.4
9,CC(C)Oc1cccc(CN2CCC(c3n[nH]c4ncccc34)CC2)c1,66.5
10,Cc1ccc(C)c(C(O)CN(C)Cc2nnc3ccccn23)c1 (configuration not stated),23.3
11,Cc1ccc(CNC2CCc3nc(C(C)C)nn3C2)o1 (configuration not stated),-17.7
12,Cc1cnn(-c2ccc(C(=O)N3CCCC(n4ccnc4C)C3)cc2)c1 (configuration not stated),0.411
13,COc1cccc(CN(C)CC(=O)NC2(C)CCS(=O)(=O)C2)c1 (configuration not stated),-27.9
14,Cc1ccc2[nH]c(CN(C)Cc3n[nH]c4c3CCC4)nc2c1,-30.5
15,Cc1occc1C(=O)N1CCC(C(O)c2ccc(F)cc2)CC1 (configuration not stated),-85.6
16,CN(Cc1cncnc1)[C@@H]1CN(C(=O)C2CC2)[C@@H]2CCCO[C@H]12,-7.7
17,CCCN(C)CC1CCN(c2ccc(Br)c(C)n2)C1 (configuration not stated),74.8
18,COc1cccc2c1OCC(Cc1ccc(N)nc1C)C2 (configuration not stated),6.83
19,Cc1cc(C)n(-c2ccc(CNCc3ccc(F)cc3F)cn2)n1,37.55
20,CCc1ocnc1C(=O)N1CCN(c2ccc3ccccc3c2)CC1,26.5
21,Cc1nc2c(C#N)cnn2c(C)c1CCC(=O)N(C)C(C)C(C)C (configuration not stated),62.8
22,CC(C)NC(=O)N1CCn2c(nnc2C2CCCN2)C1 (configuration not stated),23.4

row,Structure (SMILES),INHIBITION [%]
1,CCCc1cc(CNC(=O)C2CCOc3ccccc3C2)on1 (configuration not stated),26.8
2,CN(C)C(=O)c1nnc2ccc(N3CCOCC3)cc2n1,-13.9
3,O=C1NC[C@H]2CN(Cc3ccnc4ccccc34)CCN12,-12.1
4,CN1CCN(C[C@H]2OC[C@@H]3CCN(C(=O)c4cnccn4)C[C@@H]32)CC1,31.4
5,c1cc(CN2CCCC2c2noc(C3CC3)n2)on1 (configuration not stated),37.4
6,CC(C)(C)c1nnc(CN2CCN(CC(O)c3ccccc3)CC2)o1 (configuration not stated),58.2
7,Cc1nc(CNCc2cccnc2Oc2ccc(C)c(F)c2F)c[nH]1,75.3
8,CC(C)NC(=O)C1CCC2(CCN(Cc3cnn(C)c3)CC2)C1 (configuration not stated),-13.7
9,Cc1ncc(CN2CCN(c3ccc4nncn4n3)C(C)C2)s1 (configuration not stated),8.64
10,NCCC1CN(c2nc(-c3ccccc3)nc3c2CCNC3)CCO1 (configuration not stated),38.2
11,Cc1csc2c(N3CCNC(C(=O)Nc4ccc(F)cc4)C3)ncnc12 (configuration not stated),62.8
12,CCCN1C[C@@H]2CC[C@H]1CN(c1nnc(C(C)C)s1)C2,-11.9
13,CC(C)C(=O)NC1CCCN(C(=O)c2ccccc2O)C1 (configuration not stated),8.64
14,CNc1ncc(CN2CCC(c3nnsc3S(C)(=O)=O)CC2)cn1,21.9
15,Cc1c(CNC(=O)NCc2cccc(-n3cncn3)c2)cnn1C,-40.4
16,CN(CC1(CO)CCC1)C(=O)C1CCC(=O)N(Cc2ccc(Cl)cc2)C1 (configuration not stated),49
17,O=C1CC[C@@H]2[C@@H](CCN2C(=O)c2ccsc2)N1Cc1ccncc1,63.7
18,c1cncc(OCc2n[nH]c3c2CN(Cc2cccs2)C3)c1,51.2
19,Cc1ccc(C(=O)NCC2CCN(Cc3ccccc3C#N)C2)cn1 (configuration not stated),58.6
20,Cn1cc(NC(=O)N2CCCC2c2cccnc2)ccc1=O (configuration not stated),-72.2
21,COc1cccnc1-c1ccc(F)c2c1OC(CN)C2 (configuration not stated),-66.7
22,CCNC(=O)CCC(=O)NC1(c2cccc(C(F)(F)F)c2)CCC1,23.9

row,Structure (SMILES),INHIBITION [%]
1,O=C(CCC1CCCC1)NCc1nnc2ccccn12,76.4
2,CC(=O)NC1CCN(c2nc(N)nc3c2CCCC3)C1 (configuration not stated),46.6
3,O=C(Cn1cccc1)NCC1CCN(Cc2cc3ccccc3[nH]2)C1 (configuration not stated),46.7
4,CCCn1c(C)c(CC(=O)NCCOC)c2c1CC(C)(C)CC2=O,-3.72
5,CCc1nnc(CN2CCCC(c3cc(C(N)=O)[nH]n3)C2)o1 (configuration not stated),4.71
6,CC(C)(C)C(=O)CN1Cc2ccccc2NCCC1=O,10.9
7,CC(=O)NCCCNC(=O)N(C)C(C)Cc1ccc(Cl)cc1 (configuration not stated),-6.99
8,CN(Cc1cccc(-n2cccn2)c1)C(=O)c1ccnc(N)c1,21.2
9,N#Cc1cccc(OCC(=O)N(Cc2ccncc2)C2CC2)c1,59.1
10,CCOCCN1CCN(CC(O)c2ccc(F)cc2)CC1 (configuration not stated),37.9
11,O=S(=O)(c1ccc2c(c1)OCCO2)N1CCC(OCc2ccccn2)C1 (configuration not stated),-35.2
12,C[C@]1(O)CN(Cc2ncccc2F)CC[C@@H]1Oc1cccc(F)c1,50.1
13,CC(=O)N(C)Cc1ccccc1NC(=O)N(C)CCc1cccs1,52.3
14,CCc1cccc(NC(=O)N2CCn3cnc(COC)c3C2)c1,-2.35
15,O=C(NCCc1ccc(Cl)s1)NCc1nnc2n1CCC2,53.8
16,COc1cc(CN2CCCC2)ccc1Oc1ncccc1C(F)(F)F,80.3
17,Cc1ccc2c(c1)c(CNC(=O)C1CCCN(CC(N)=O)C1)nn2C (configuration not stated),10.5
18,CN(C)C1CCN(C(=O)Cc2csc(-c3ncccn3)n2)CC1,-31.3
19,CCN1C[C@H]2C3(CCN(S(C)(=O)=O)CC3)CC[C@@]2(C(=O)N(C)C)C1,44.8
